Measurements as given in PubChem BioAssay AID1159580 (chemical genetic matrix, 2015).
Values joined by “and” are separate entries in the source; they are usually repeats but may differ in a detail not shown here. Equal values may be shown once. About 2,000 (36%) of roughly 5,500 compounds were called active. Another 18% or so got no clear call; they are omitted. Cut-off read from the data, not from the text of the source: active = normalized growth mostly below about 0.91 (no sharp cut-off); inconclusive = no clear call, values can overlap the other calls; inactive = mostly above about 0.92. Some of the results follow.

Test: chemical genetic growth profiling, strain panel (AID 1159580);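 note: tested at 20 µM; growth read once vehicle control cultures reached saturation at 30 °C; 1 = growth at the plate median or of vehicle wells; lower values mean less growth of the strain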
Conditions: growth OD

Measured: normalized growth

NCCc1ccc(O)cc1
inactive: S. cerevisiae deletion strains, locus YJR075W, strain HOC1, active compounds read low 1.01 | S. cerevisiae deletion strains, locus YKL009W, strain mrt4, active compounds read low 0.992 | S. cerevisiae deletion strains, locus YKL068W, active compounds read low 0.994 | S. cerevisiae deletion strains, locus YKL085W, strain MDH1 (second series), active compounds read low 0.996 | S. cerevisiae deletion strains, locus YKL085W, strain MDH1, active compounds read low 0.996 | S. cerevisiae deletion strains, locus YKL160W, strain elf1, active compounds read low 1.01 | S. cerevisiae deletion strains, locus YKL190W, strain CNB1, active compounds read low 1.01 | S. cerevisiae deletion strains, locus YKR001C, strain vps1, active compounds read low 0.978 | S. cerevisiae deletion strains, locus YKR026C, strain gcn3, active compounds read low 0.972 | S. cerevisiae deletion strains, locus YKR091W, strain srl3, active compounds read low 0.986 | S. cerevisiae deletion strains, locus YLL001W, strain dnm1, active compounds read low 0.982 | S. cerevisiae deletion strains, locus YLL026W, active compounds read low 0.985 | S. cerevisiae deletion strains, locus YLL041C, strain sdh2, active compounds read low 0.978 | S. cerevisiae deletion strains, locus YLR027C, strain aat2, active compounds read low 0.984 | S. cerevisiae deletion strains, locus YLR039C, strain RIC1, active compounds read low 1.02 | S. cerevisiae deletion strains, locus YLR058C, strain SHM2, active compounds read low 1.01 | S. cerevisiae deletion strains, locus YLR102C, strain apc9, active compounds read low 0.999 | S. cerevisiae deletion strains, locus YLR113W, strain HOG1, active compounds read low 0.973 | S. cerevisiae deletion strains, locus YLR221C, strain rsa3, active compounds read low 0.951 | S. cerevisiae deletion strains, locus YLR258W, strain gsy2, active compounds read low 0.985 | S. cerevisiae deletion strains, locus YLR262C, strain YPT6 (second series), active compounds read low 0.976 | S. cerevisiae deletion strains, locus YLR262C, strain YPT6, active compounds read low 1.02 | S. cerevisiae deletion strains, locus YLR268W, strain sec22, active compounds read low 0.993 | S. cerevisiae deletion strains, locus YLR320W, strain mms22, active compounds read low 0.962 | S. cerevisiae deletion strains, locus YLR330W, strain CHS5, active compounds read low 1.01 | S. cerevisiae deletion strains, locus YLR342W, strain FKS1 (second series), active compounds read low 1 | S. cerevisiae deletion strains, locus YLR342W, strain FKS1, active compounds read low 0.98 | S. cerevisiae deletion strains, locus YLR357W, strain rsc2, active compounds read low 0.956 | S. cerevisiae deletion strains, locus YLR370C, strain arc18, active compounds read low 0.984 | S. cerevisiae deletion strains, locus YLR371W, strain rom2, active compounds read low 0.981 | S. cerevisiae deletion strains, locus YLR384C, strain iki3, active compounds read low 0.958 | S. cerevisiae deletion strains, locus YLR418C, strain cdc73, active compounds read low 1.02 | S. cerevisiae deletion strains, locus YML016C, strain PPZ1, active compounds read low 1 | S. cerevisiae deletion strains, locus YML032C, strain rad52, active compounds read low 1.02 | S. cerevisiae deletion strains, locus YML120C, strain ndi1, active compounds read low 0.994 | S. cerevisiae deletion strains, locus YML124C, strain tub3, active compounds read low 1 | S. cerevisiae deletion strains, locus YMR058W, strain fet3, active compounds read low 0.973 | S. cerevisiae deletion strains, locus YMR078C, strain ctf18, active compounds read low 0.99 | S. cerevisiae deletion strains, locus YMR125W, strain sto1, active compounds read low 0.989 | S. cerevisiae deletion strains, locus YMR129W, active compounds read low 0.973 | S. cerevisiae deletion strains, locus YMR205C, strain PFK2, active compounds read low 1.01 | S. cerevisiae deletion strains, locus YMR223W, strain ubp8, active compounds read low 1.01 | S. cerevisiae deletion strains, locus YMR231W, strain pep5, active compounds read low 0.97 | S. cerevisiae deletion strains, locus YMR263W, strain SAP30, active compounds read low 1.01 and 1 | S. cerevisiae deletion strains, locus YMR307W, strain GAS1, active compounds read low 0.979 and 1.01 | S. cerevisiae deletion strains, locus YNL067W, strain RPL9B, active compounds read low 1.01 | S. cerevisiae deletion strains, locus YNL071W, strain lat1, active compounds read low 0.989 | S. cerevisiae deletion strains, locus YNL153C, strain GIM3, active compounds read low 1.01 and 1.04 | S. cerevisiae deletion strains, locus YNL175C, strain NOP13, active compounds read low 1.03 | S. cerevisiae deletion strains, locus YNL183C, strain NPR1, active compounds read low 0.953 | S. cerevisiae deletion strains, locus YNL197C, strain WHI3, active compounds read low 1 | S. cerevisiae deletion strains, locus YNL209W, strain ssb2, active compounds read low 1 | S. cerevisiae deletion strains, locus YNL224C, strain SQS1, active compounds read low 1 | S. cerevisiae deletion strains, locus YNL233W, strain BNI4, active compounds read low 1 | S. cerevisiae deletion strains, locus YNL250W, strain rad50, active compounds read low 0.995 | S. cerevisiae deletion strains, locus YNL271C, strain bni1, active compounds read low 0.993 | S. cerevisiae deletion strains, locus YNL298W, strain CLA4, active compounds read low 1 | S. cerevisiae deletion strains, locus YNL307C, strain MCK1, active compounds read low 1.02 | S. cerevisiae deletion strains, locus YNL322C, strain KRE1 (second series), active compounds read low 0.992 | S. cerevisiae deletion strains, locus YNL322C, strain KRE1, active compounds read low 1 and 0.993 | S. cerevisiae deletion strains, locus YNR049C, strain mso1, active compounds read low 0.98 | S. cerevisiae deletion strains, locus YNR052C, strain pop2, active compounds read low 0.988 | S. cerevisiae deletion strains, locus YOL012C, strain htz1 0.829 | S. cerevisiae deletion strains, locus YOL147C, strain pex11, active compounds read low 1 | S. cerevisiae deletion strains, locus YOR001W, strain rrp6, active compounds read low 0.927 | S. cerevisiae deletion strains, locus YOR061W, strain CKA2, active compounds read low 1.01 | S. cerevisiae deletion strains, locus YOR069W, strain VPS5, active compounds read low 1 | S. cerevisiae deletion strains, locus YOR070C, strain gyp1, active compounds read low 0.963 | S. cerevisiae deletion strains, locus YOR080W, strain dia2, active compounds read low 0.968 | S. cerevisiae deletion strains, locus YOR083W, strain WHI5 (second series), active compounds read low 1.03 | S. cerevisiae deletion strains, locus YOR083W, strain WHI5, active compounds read low 1.01 | S. cerevisiae deletion strains, locus YOR106W, strain vam3, active compounds read low 1.02 | S. cerevisiae deletion strains, locus YOR136W, strain idh2, active compounds read low 0.996 | S. cerevisiae deletion strains, locus YOR144C, strain elg1, active compounds read low 0.992 | S. cerevisiae deletion strains, locus YOR184W, strain ser1, active compounds read low 1 | S. cerevisiae deletion strains, locus YOR231W, strain MKK1, active compounds read low 0.963 | S. cerevisiae deletion strains, locus YOR265W, strain rbl2, active compounds read low 1 | S. cerevisiae deletion strains, locus YOR270C, strain vph1, active compounds read low 0.964 | S. cerevisiae deletion strains, locus YOR290C, strain snf2, active compounds read low 1 | S. cerevisiae deletion strains, locus YOR316C, strain cot1, active compounds read low 1 | S. cerevisiae deletion strains, locus YPL051W, strain arl3, active compounds read low 0.987 | S. cerevisiae deletion strains, locus YPL055C, strain LGE1, active compounds read low 1.01 | S. cerevisiae deletion strains, locus YPL078C, strain atp4, active compounds read low 0.997 | S. cerevisiae deletion strains, locus YPL106C, strain sse1, active compounds read low 0.987 | S. cerevisiae deletion strains, locus YPL240C, strain hsp82, active compounds read low 0.976 | S. cerevisiae deletion strains, locus YPL241C, strain CIN2, active compounds read low 1.01 and 1 | S. cerevisiae deletion strains, locus YPL256C, strain CLN2, active compounds read low 0.953 | S. cerevisiae deletion strains, locus YPR119W, strain clb2, active compounds read low 0.992 | S. cerevisiae deletion strains, locus YPR141C, strain kar3, active compounds read low 0.996 | S. cerevisiae deletion strains, locus YPR163C, strain tif3, active compounds read low 1.01 | S. cerevisiae deletion strains, locus YPR167C, strain met16, active compounds read low 1.01 | S. cerevisiae deletion strains, strain wtn01, active compounds read low 0.984 | S. cerevisiae strains, strain wild type, active compounds read low 1
active: S. cerevisiae deletion strains, locus YNL248C, strain rpa49, active compounds read low 0.856
